This is an account of results in paper PMC11006913.

Substitutions are numbered along the chain they refer to.

Holding throughout (test): PBM; 200 nM protein, PBS
Common to all, as to conditions: dsDNA, one strand shown

The target in test [1] is NKX2-5 (Homo sapiens, UniProt P52952 125-210, R139K).
For test [2], the target named is NKX2-5 (Homo sapiens, UniProt P52952 125-210).
For test [3], the target named is T1, NKX2-4 (Homo sapiens, UniProt Q9H2Z4 175-261, P217L).
T1 sequence: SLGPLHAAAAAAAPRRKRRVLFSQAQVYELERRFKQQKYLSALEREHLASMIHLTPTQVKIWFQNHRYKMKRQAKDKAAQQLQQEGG

Test [4] deals with T2, VENTX (Homo sapiens, UniProt O95231 78-163, R121Q).
T2 sequence: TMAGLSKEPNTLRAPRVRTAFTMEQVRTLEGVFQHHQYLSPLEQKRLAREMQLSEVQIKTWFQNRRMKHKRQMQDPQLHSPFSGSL

The target of test [5] is T3, VENTX (Homo sapiens, UniProt O95231 78-163).
T3 sequence: T2 sequence with Q44R

For test [6], the target named is T4, NKX2-4 (Homo sapiens, UniProt Q9H2Z4 175-261, T231S).
T4 sequence: T1 sequence with L43P, T57S

In test [7] the target is T5, VENTX (Homo sapiens, UniProt O95231 78-163, Y115F).
T5 sequence: T2 sequence with Y38F, Q44R

In test [8] the target is T6, NKX2-4 (Homo sapiens, UniProt Q9H2Z4 175-261).
T6 sequence: T1 sequence with L43P

Test [9] has as its target T7, NKX2-6 (Homo sapiens, UniProt A6NCS4 118-204, R150C).
T7 sequence: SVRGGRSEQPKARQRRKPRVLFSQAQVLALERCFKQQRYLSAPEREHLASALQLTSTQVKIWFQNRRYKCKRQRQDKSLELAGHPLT

For test [10], the target named is T8, NKX2-6 (Homo sapiens, UniProt A6NCS4 118-204).
T8 sequence: T7 sequence with C33R

Test [11] addresses T9, NKX2-4 (Homo sapiens, UniProt Q9H2Z4 175-261, R246Q).
T9 sequence: T1 sequence with L43P, R72Q

For test [12], the target named is T10, NKX2-6 (Homo sapiens, UniProt A6NCS4 118-204, F151L).
T10 sequence: T7 sequence with C33R, F34L

The target of test [13] is NKX3-2 (Homo sapiens, UniProt P78367 192-278, P234S).
NKX3-2 (Homo sapiens, UniProt P78367 192-278, P234S), sequence (P78367 192-278 P234S): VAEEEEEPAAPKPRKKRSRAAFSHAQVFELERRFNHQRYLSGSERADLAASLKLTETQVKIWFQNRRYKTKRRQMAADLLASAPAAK
The target in test [14] is NKX3-2 (Homo sapiens, UniProt P78367 192-278).
NKX3-2 (Homo sapiens, UniProt P78367 192-278), sequence (P78367 192-278): as the sequence (P78367 192-278 P234S) above, with S43P counted along it
In test [15] the target is HOXB4 (Homo sapiens, UniProt P17483 148-234).
HOXB4 (Homo sapiens, UniProt P17483 148-234), sequence (P17483 148-234): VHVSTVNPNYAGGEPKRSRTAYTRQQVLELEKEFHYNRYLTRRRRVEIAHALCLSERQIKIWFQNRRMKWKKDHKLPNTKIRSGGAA
The target of test [16] is HOXB4 (Homo sapiens, UniProt P17483 148-234, V174I).
HOXB4 (Homo sapiens, UniProt P17483 148-234, V174I), sequence (P17483 148-234 V174I): as the sequence (P17483 148-234) above, with V27I counted along it
Test [17] concerns the target ALX1 (Homo sapiens, UniProt Q15699 118-204, L144V).
The target in test [18] is ALX1 (Homo sapiens, UniProt Q15699 118-204, L144R).
ALX1 (Homo sapiens, UniProt Q15699 118-204, L144R), sequence (Q15699 118-204 L144R): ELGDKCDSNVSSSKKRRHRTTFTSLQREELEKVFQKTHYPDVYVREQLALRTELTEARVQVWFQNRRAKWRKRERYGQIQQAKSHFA
The target of test [19] is ALX1 (Homo sapiens, UniProt Q15699 118-204).
ALX1 (Homo sapiens, UniProt Q15699 118-204), sequence (Q15699 118-204): as the sequence (Q15699 118-204 L144R) above, with R27L counted along it

NKX2-5 (Homo sapiens, UniProt P52952 125-210, R139K), sequence (P52952 125-210 R139K): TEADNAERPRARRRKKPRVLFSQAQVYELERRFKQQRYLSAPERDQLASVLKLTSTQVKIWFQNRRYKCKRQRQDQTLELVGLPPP
NKX2-5 (Homo sapiens, UniProt P52952 125-210), sequence (P52952 125-210): as the sequence (P52952 125-210 R139K) above, with K15R counted along it
ALX1 (Homo sapiens, UniProt Q15699 118-204, L144V), sequence (Q15699 118-204 L144V): as the sequence (Q15699 118-204 L144R) above, with R27V counted along it

Turning to CTTCCGTC, the binding signal was 8.85 upbm affinity estimate (log intensity, higher = more binding, comparable within an allelic series) in test [1] and 8.77 upbm affinity estimate (log intensity, higher = more binding, comparable within an allelic series) in test [2].
Take GCACTTAA: the binding signal in [1] is 13.1 upbm affinity estimate (log intensity, higher = more binding, comparable within an allelic series); in test [3], 12.6 upbm affinity estimate (log intensity, higher = more binding, comparable within an allelic series); in [4], 10.2 upbm affinity estimate (log intensity, higher = more binding, comparable within an allelic series); in [5] it was 10.9 upbm affinity estimate (log intensity, higher = more binding, comparable within an allelic series); in test [6] it was 13 upbm affinity estimate (log intensity, higher = more binding, comparable within an allelic series); in test [7], 10.3 upbm affinity estimate (log intensity, higher = more binding, comparable within an allelic series). The binding signal in test [8] is 12.5 upbm affinity estimate (log intensity, higher = more binding, comparable within an allelic series); in test [9], 12 upbm affinity estimate (log intensity, higher = more binding, comparable within an allelic series); in test [10], 13.8 upbm affinity estimate (log intensity, higher = more binding, comparable within an allelic series); in test [11] it was 13.2 upbm affinity estimate (log intensity, higher = more binding, comparable within an allelic series); in test [12], 11.6 upbm affinity estimate (log intensity, higher = more binding, comparable within an allelic series); in test [13], 12.9 upbm affinity estimate (log intensity, higher = more binding, comparable within an allelic series). Moreover, the binding signal in [2] is 13 upbm affinity estimate (log intensity, higher = more binding, comparable within an allelic series); in [14], 13.1 upbm affinity estimate (log intensity, higher = more binding, comparable within an allelic series).
CTAATTGC: the binding signal was 10.9 upbm affinity estimate (log intensity, higher = more binding, comparable within an allelic series) in test [1]; 12.9 upbm affinity estimate (log intensity, higher = more binding, comparable within an allelic series) in test [15]; 12.3 upbm affinity estimate (log intensity, higher = more binding, comparable within an allelic series) in [4]; 12.7 upbm affinity estimate (log intensity, higher = more binding, comparable within an allelic series) in [5]; 12 upbm affinity estimate (log intensity, higher = more binding, comparable within an allelic series) in test [7]; 13.7 upbm affinity estimate (log intensity, higher = more binding, comparable within an allelic series) in test [16]. In addition, the binding signal is 11.5 upbm affinity estimate (log intensity, higher = more binding, comparable within an allelic series) in test [17]; 11 upbm affinity estimate (log intensity, higher = more binding, comparable within an allelic series) in test [18]; 12.2 upbm affinity estimate (log intensity, higher = more binding, comparable within an allelic series) in test [19]; 11.1 upbm affinity estimate (log intensity, higher = more binding, comparable within an allelic series) in [2].
Consider CACTTTAA, for which the binding signal in [1] was 12.4 upbm affinity estimate (log intensity, higher = more binding, comparable within an allelic series); in [3] it was 12.5 upbm affinity estimate (log intensity, higher = more binding, comparable within an allelic series); in [6], 12.9 upbm affinity estimate (log intensity, higher = more binding, comparable within an allelic series); in test [8], 12.3 upbm affinity estimate (log intensity, higher = more binding, comparable within an allelic series); in test [9], 11.7 upbm affinity estimate (log intensity, higher = more binding, comparable within an allelic series); in test [10], 13.4 upbm affinity estimate (log intensity, higher = more binding, comparable within an allelic series). The binding signal in test [11] is 13 upbm affinity estimate (log intensity, higher = more binding, comparable within an allelic series); in test [12], 10.7 upbm affinity estimate (log intensity, higher = more binding, comparable within an allelic series); in test [13] it was 12.5 upbm affinity estimate (log intensity, higher = more binding, comparable within an allelic series); in [2], 12.4 upbm affinity estimate (log intensity, higher = more binding, comparable within an allelic series); in test [14], 12.6 upbm affinity estimate (log intensity, higher = more binding, comparable within an allelic series).
As for CCAGCGCG, the binding signal in test [1] is 8.57 upbm affinity estimate (log intensity, higher = more binding, comparable within an allelic series); in [2], 8.52 upbm affinity estimate (log intensity, higher = more binding, comparable within an allelic series).
On to GGCACTTA, for which the binding signal in test [1] was 13.1 upbm affinity estimate (log intensity, higher = more binding, comparable within an allelic series); in test [3], 12.7 upbm affinity estimate (log intensity, higher = more binding, comparable within an allelic series); in test [6] it was 13.1 upbm affinity estimate (log intensity, higher = more binding, comparable within an allelic series); in [8] it was 12.6 upbm affinity estimate (log intensity, higher = more binding, comparable within an allelic series); in [9], 12.1 upbm affinity estimate (log intensity, higher = more binding, comparable within an allelic series); in [10], 13.8 upbm affinity estimate (log intensity, higher = more binding, comparable within an allelic series). Also, the binding signal in [11] was 13.2 upbm affinity estimate (log intensity, higher = more binding, comparable within an allelic series); in [12], 11.4 upbm affinity estimate (log intensity, higher = more binding, comparable within an allelic series); in [13] it was 13.3 upbm affinity estimate (log intensity, higher = more binding, comparable within an allelic series); in [2] it was 13 upbm affinity estimate (log intensity, higher = more binding, comparable within an allelic series); in test [14], 13.4 upbm affinity estimate (log intensity, higher = more binding, comparable within an allelic series).
With AAGTACCC, the binding signal in [1] is 12.4 upbm affinity estimate (log intensity, higher = more binding, comparable within an allelic series); in test [3] it was 12.4 upbm affinity estimate (log intensity, higher = more binding, comparable within an allelic series); in [6], 12.9 upbm affinity estimate (log intensity, higher = more binding, comparable within an allelic series); in test [8] it was 12.3 upbm affinity estimate (log intensity, higher = more binding, comparable within an allelic series); in test [9] it was 11.7 upbm affinity estimate (log intensity, higher = more binding, comparable within an allelic series); in test [10] it was 13.4 upbm affinity estimate (log intensity, higher = more binding, comparable within an allelic series). Further, the binding signal in [11] is 12.9 upbm affinity estimate (log intensity, higher = more binding, comparable within an allelic series); in test [12], 10.5 upbm affinity estimate (log intensity, higher = more binding, comparable within an allelic series); in test [13], 12.8 upbm affinity estimate (log intensity, higher = more binding, comparable within an allelic series); in test [2] it was 12.2 upbm affinity estimate (log intensity, higher = more binding, comparable within an allelic series); in test [14], 12.8 upbm affinity estimate (log intensity, higher = more binding, comparable within an allelic series).
